Most compounds without a hit are left out; they make up all but 2.5% or so of the library.
Cruzain Triton = cruzain (T. cruzi) inhibition with detergent | 200,000 compounds, 0.43% hits | P25779 | Potency, µM, inactives show max response, negative = inhibition, hits mostly inhibitors | purified cruzain, Z-FR-AMC fluorescence, 0.01% Triton | AID 1478;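 further: plate controls were neutral wells for no effect and buffer without enzyme for full effect; nearly all actives have a fitted effect of over 40% in size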
Target sequence (P25779 123-467 limits assumed): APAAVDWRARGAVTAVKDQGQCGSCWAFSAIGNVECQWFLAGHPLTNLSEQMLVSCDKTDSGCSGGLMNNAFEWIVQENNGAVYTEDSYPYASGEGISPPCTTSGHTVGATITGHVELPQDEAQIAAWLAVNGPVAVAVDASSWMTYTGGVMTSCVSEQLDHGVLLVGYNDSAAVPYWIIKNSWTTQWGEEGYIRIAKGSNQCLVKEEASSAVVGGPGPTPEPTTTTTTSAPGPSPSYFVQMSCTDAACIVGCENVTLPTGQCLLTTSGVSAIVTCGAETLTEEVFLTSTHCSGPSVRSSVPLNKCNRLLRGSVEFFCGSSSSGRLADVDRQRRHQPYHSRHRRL
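Cysteine protease activity tested under reducing, mildly acidic conditions (100 mM sodium acetate pH 5.5, 5 mM DTT) plus 0.01% Triton X-100. Cruzain 1.5 nM; substrate Z-FR-AMC 2 uM; 15 min compound preincubation at room temperature.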
Cruzain inh noDet = cruzain (T. cruzi) inhibition without detergent. purified cruzain, Z-FR-AMC fluorescence, no detergent. Potency, µM, without a hit: max response, negative = inhibition, usual class: inhibitors. 200,000 compounds, 2.3% hits. AID 1476;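 further: plate controls were enzyme without inhibitor for no effect and buffer without enzyme for full effect; nearly all actives have a fitted effect of over 40% in size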
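Purified cruzain at 1.5 nM, pre-incubated 15 min with compound at room temperature in 100 mM sodium acetate pH 5.5, 5 mM DTT, 0.00005% Triton X-100. Reaction started with 2 uM Z-FR-AMC; AMC fluorescence increase over 60 s gives rate.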
* = called active by the depositor; ? = inconclusive. The call rests on the fitted dose curve; in most records, active means well fitted curve in the direction sought with a large enough effect; inconclusive means small, poorly fitted or top-dose-only effect, or another doubt; inactive means no such curve, though single readings can be large; an effect the other way counts as inactive or inconclusive. Potency means the concentration at half of the fitted maximal effect.

SMILES	Cruzain Triton	Cruzain inh noDet
CCCCCCCCCCCCCCCC(=O)NCC(=O)O	0.4%	3.9%
O=C(NCc1ccco1)c1ccc2c(c1)N(Cc1ccccc1)C(=O)c1ccccc1S2	0.6%	?
CCOC(=O)c1[nH]c(C)c(CCC(=O)NC(C)c2ccccc2)c1C (configuration not stated)	2.7%	-8.2%
COc1ccc(C(=O)NCC(=O)OCC(=O)c2ccc3c(c2)OCCO3)cc1	15.8µM*	12.6µM*
CCc1ccc(CNC(=O)CSCc2cnn(-c3ccccc3)c2-n2cccc2)cc1	-8.9%	14.2%
COc1ccc(NC(=O)Cn2c(=O)n(Cc3ccc4c(c3)OCO4)c(=O)c3ccc(C(=O)NC4CCCCC4)cc32)cc1	0.1%	-20.4%
Cc1nn(-c2ccccc2)c(N2CCCC2)c1/C=C1\N=C(c2ccccc2)OC1=O	1.58µM*	0.794µM*
Cc1ccc(-n2nc3c(c2NC(=O)/C=C\c2ccc4c(c2)OCO4)CSC3)cc1	-4.3%	31.6µM*
Cn1cnc([N+](=O)[O-])c1SCC(=O)O	3.9%	5.9%
CCOc1ccc(CN2C(=O)c3ccccc3Sc3ccc(C(=O)NC4CCC(C)CC4)cc32)cc1 (configuration not stated)	-5.2%	5.01µM*
COc1ccc(-n2nc(C(=O)Nc3cc(C)ccn3)c3c4ccccc4n(C)c3c2=O)cc1Cl	0.0%	-1.6%
O=C1c2ccccc2C(=O)N1CC(=O)N1c2ccccc2Sc2ccc(C(F)(F)F)cc21	-7.0%	?
Cc1cc(C)cc(N2Cc3ccccc3C2)c1	1.2%	12.6µM*
O=C(CSc1ccccc1)Nc1nnc(COc2ccc(Cl)cc2)s1	-15.7%	0.7%
O=C(N/N=C/CCc1ccccc1)c1ccc(CN2c3cccc4cccc(c34)S2(=O)=O)cc1	-1.3%	?
Nc1c(-c2cccs2)cnn1-c1nc(-c2ccc(Cl)cc2Cl)cs1	0.0%	25.1µM*
O=C(Nc1nc(-c2cccs2)cs1)c1ccc(S(=O)(=O)N2CCCC2)cc1	2.5%	-16.9%
S=C(NCCC(c1ccccc1)c1ccccc1)Nc1cccc(Cl)c1	1.7%	15.8µM*
O=C(NCc1ccccc1Br)c1cnc2sc(N3CCCCCC3)nn2c1=O	-2.2%	5.4%
CCOc1ccccc1NC(=O)C(OC(=O)c1ccccc1NS(=O)(=O)c1cccs1)c1ccccc1 (configuration not stated)	-1.6%	?
Cc1cc2nc(-c3ccc(SCC(=O)Nc4ccc(S(=O)(=O)N5CCCC5)cc4)nc3)[nH]c2cc1C	-11.9%	?
COCCCNC(=O)CSc1nc(-c2cccc(F)c2)[nH]c1-c1ccccc1	-9.2%	-7.1%
Cc1ccc(OCC(=O)Nc2ccc(N3CCCC3)cc2)cc1C	?	2.51µM*
CCN(C(=O)COC(=O)c1ccccc1Nc1cccc(C)c1C)C1CCS(=O)(=O)C1 (configuration not stated)	-4.8%	?
O=C(CSc1nnnn1-c1ccc2c(c1)OCCO2)c1cccc2c1OCCO2	0.2%	25.1µM*
SMILES	Cruzain Triton	Cruzain inh noDet
CCc1ccccc1NC(=O)C1=CC(c2ccc3c(c2)OCO3)=NS(=O)(=O)N1C	-2.8%	3.2%
O=C(/C=C/c1cccnc1)c1ccc(NC(=O)c2cccc(Br)c2)cc1	-10.7%	25.1µM*
O=C(Oc1ccc(OC(=O)c2ccco2)c(S(=O)(=O)c2ccc(Br)cc2)c1)c1ccco1	-0.8%	25.1µM*
COc1ccc(CNC(=O)Cn2c(=O)oc3cc(S(=O)(=O)N4CCCCCC4)ccc32)cc1	-7.0%	-2.5%
NS(=O)(=O)c1cc2c(cc1Cl)N[C@H](Cc1ccccc1)NS2(=O)=O	-1.6%	0.9%
O=C(c1ccc2c(c1)N(Cc1ccc(Cl)cc1)C(=O)c1ccccc1S2(=O)=O)N1CCC(Cc2ccccc2)CC1	-2.6%	12.6µM*
O=C(CSc1nc(=O)[nH]c2c1CCC2)NCc1ccc(F)cc1	-0.8%	7.1%
Brc1ccc(/C=C/C=N/Nc2nc3ccccc3s2)cc1	-1.0%	3.98µM*
Cc1ccc(N2CCN(S(=O)(=O)c3cc(C(=O)Nc4cc(Cl)cc(Cl)c4)ccc3F)CC2C)cc1 (configuration not stated)	1.2%	2.51µM*
Cc1ccc(NC(=O)c2sc3nc[nH]c(=O)c3c2C)cc1C	-4.6%	18.2%
CC(=O)c1ccc(NC(=O)CCCSc2nc(-c3ccco3)cc(C(F)(F)F)n2)cc1	-9.9%	?
CCc1ccccc1NC(=O)c1ccc2c(c1)N(Cc1cccc(Cl)c1)C(=O)c1ccccc1S2(=O)=O	-3.6%	15.8µM*
CCOC(=O)c1c(NC(=O)CSc2nc3ccccc3s2)sc(C(C)=O)c1C	-1.6%	-24.7%
CN(Cc1ccccc1)c1ccc(-c2nc(-c3ccncc3)no2)cc1[N+](=O)[O-]	-2.5%	11.2%
CCN(CC)S(=O)(=O)c1cccc(C(=O)OCC(=O)Nc2ccc3c(c2)c2ccccc2n3CC)c1	-4.2%	7.94µM*
COc1ccc(-c2ccc(NS(=O)(=O)c3cccc(Cl)c3)cc2)nn1	-9.5%	-24.8%
O=C(NC(C(=O)N/N=C/c1ccccc1)c1n[nH]c(=O)c2ccccc12)c1ccccc1 (configuration not stated)	-8.9%	-13.4%
CCSc1nc2c([nH]c3ccccc32)c(=O)n1C	4.4%	12.6µM*
CCN(CCO)C[C@H]1CCC[C@H]2CCCC[C@@H]21	-1.6%	-2.7%
COc1ccc(NC(=O)c2cc(S(=O)(=O)N3CCCCCC3)cn2C)cc1Cl	-7.7%	6.4%
O=C(Nc1nc(-c2ccncc2)cs1)c1ccco1	-11.6%	15.8µM*
COc1ccc(Cc2nnc(NC(=O)c3ccc(Cl)c([N+](=O)[O-])c3)s2)cc1	7.5%	15.8µM*
O=C(NCC(c1ccc2c(c1)OCO2)N1CCN(c2ccccc2)CC1)C(=O)Nc1ccccc1 (configuration not stated)	0.0%	-6.8%
Cc1cccc(CNc2nc(-c3ccoc3)nc3ccccc23)c1	-6.4%	?
CCS(=O)(=O)n1nc(-c2ccc(C)cc2)nc1N	-2.3%	-1.3%
SMILES	Cruzain Triton	Cruzain inh noDet
Cc1cc(C(=O)CSc2nnc(-c3ccccc3)o2)c(C)n1CC1COc2ccccc2O1 (configuration not stated)	5.0%	20µM*
CCCC1=NN2C(=N)/C(=C\c3cc(C)n(-c4cc(C)cc(C)c4)c3C)C(=O)N=C2S1	-7.1%	?
O=C(c1ccc(COc2ccc(F)cc2)o1)n1cccn1	15.8µM*	12.6µM*
O=C(/C=C/c1ccccc1)NC(=S)Nc1ccc2c3c(cccc13)CC2	-6.1%	12.6µM*
Cc1ccccc1CNC(=O)CCSCc1cnn(-c2ccccc2)c1-n1cccc1	-6.8%	?
CN(C)CCn1c(=O)n(Cc2ccco2)c(=O)c2c3c(sc21)CCCCC3	4.7%	5.0%
O=C(NCCc1ccccc1)c1c2c(nc3ccccc13)C(=O)N(C1CCCCC1)C2	-2.6%	0.4%
Cc1cc(C)n(C(C)CC(=O)Nc2ccc(Cl)cc2C)n1 (configuration not stated)	-1.3%	9.4%
COc1cc(-c2nc3cccc(C)n3c2Nc2ccc3c(c2)OCCO3)ccc1O	-7.1%	-4.0%
Cc1ccc(Nc2nc(-c3ccc(S(=O)(=O)N4CCCC4)cc3)cs2)cc1C	3.7%	12.6µM*
Fc1ccc(-c2nn(-c3ccc(Cl)cc3)c3c2cnc2ccc(F)cc23)cc1	0.9%	1.0%
Cc1ccc(S(=O)(=O)N2CCCc3cc(NC(=O)c4ccccc4Cl)ccc32)cc1	0.1%	-20.1%
Cc1ccc(C(=O)Nc2cccc(OCc3cc(=O)n4c5c(sc4n3)CCCC5)c2)cc1	0.7%	1.1%

High-throughput results from PubChem BioAssay.
